Assay outcomes as filed in PubChem.
An excerpt weighted towards active compounds, which were near 8% of everything screened.
KB-V1 cytotox: KB-V1 MDR subline cytotoxicity; KB-V1 MDR cells viability, CellTiter-Glo, 72 h; Potency, µM (top dose mostly 46.1 µM), most hits filed as cytotoxic; 400,000 tested, 3.4% active; also: % is scaled to controls: 0 for no effect and ±100 for the full control effect; nearly all actives have a fitted effect of over 60% in size
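KB-V1 cells (P-gp-expressing MDR subline of KB-3-1) in phenol-red-free DMEM with 10% FBS were exposed to library compounds over a concentration series for 72 h at 37 degrees C. Viability read by CellTiter-Glo luminescence; concentration-effect curves fitted after normalization.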
HT1080NT lethal: kills 2HG-producing HT-1080-NT fibrosarcoma cells. HT-1080-NT fibrosarcoma viability, CellTiter-Glo ATP luminescence, 48 h. Potency, µM (doses to about 46.1 µM), for the others: top-dose activity, negative = less viability, actives largely listed as cytotoxic. 360,000 tested, 1.6% active. AID 686970;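 also: NT is the 2HG producing partner of a matched IDH1 knockdown line; 0% = DMSO-treated cells and -100% = media-only wells without cells; nearly all actives have a fitted effect of over 55% in size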
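HT-1080-NT fibrosarcoma cells (2HG-overproducing), 750 cells/well in RPMI with 5% FBS, dosed after 2 h and incubated 48 h at 37C. CellTiter-Glo luminescence normalized to DMSO and no-cell wells; concentration-response curves fitted and classed.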
KB-3-1 cytotox: KB-3-1 parental cell cytotoxicity; Potency, µM (highest dose often 46.1 µM), most hits filed as cytotoxic; 400,000 tested, 1.4% active; KB-3-1 viability, CellTiter-Glo ATP luminescence, 72 h; also: % is scaled to controls: 0 for no effect and ±100 for the full control effect; nearly all actives have a fitted effect of over 60% in size
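Luminescent ATP read-out (CellTiter-Glo) measures survival of drug-naive KB-3-1 cells after 72 h compound exposure at 37 °C. Titration series was screened from lowest to highest concentration, with DMSO vehicle plates as background controls.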
SW480 rereplic: DNA re-replication induction in SW480 cells. 340,000 tested, 1.8% active. Potency, µM (top dose mostly 46.1 µM), for the others: at the top dose re-replication activation, usual class: activators. AID 624297. SW480 DNA re-replication, Hoechst DNA content imaging, 48 h; also: % of control where 0% means no effect; nearly all actives have a fitted effect of over 55% in size
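Cells (250 per well) received 23 nL compound or DMSO by pin tool and were kept 48 hr at 37 C, 5% CO2. Nuclei were then stained with Hoechst for 40 min and scanned for DNA content.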
MCF10A rereplic: induces DNA re-replication in MCF 10a normal breast cells; 350,000 tested, 2.9% active; MCF 10A DNA re-replication, Hoechst nuclear intensity, 48 h; Potency, µM (highest dose often 46.1 µM), without a hit: at the top dose activity, positive = re-replication, most hits filed as activators; also: % of control where 0% means no effect; nearly all actives have a fitted effect of over 50% in size
HT1080 IDH1KD tx: kills HT-1080 cells with IDH1 knockdown | Potency, µM (top dose mostly 46.1 µM), without a hit: at the highest dose activity, negative = toxicity, most hits filed as cytotoxic | 360,000 tested, 2% active | HT-1080 IDH1 knockdown viability, ATP luminescence, 48 h;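 also: 0% = DMSO wells and -100% = cell-free medium wells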
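Luminescent ATP read-out (CellTiter-Glo, 10 min at room temperature) after 48 h compound exposure at 37 °C gave viability of IDH1-knockdown HT-1080 cells. Activity was normalised to DMSO and cell-free wells, then fitted as concentration-response curves.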
An asterisk follows results filed as active; i = inactive; ? = inconclusive; . = not tested or not shown; [ ] = remark or other dose. Calls follow the shape of the dose curve; as a rule, active = well fitted curve in the direction sought with a large enough effect; inconclusive = small, poorly fitted or top-dose-only effect, or another doubt; inactive = no such curve, though single readings can be large; an effect the other way counts as inactive or inconclusive. Potency is read from the fitted curve at half-maximal effect.

SMILES | KB-V1 cytotox | HT1080NT lethal | KB-3-1 cytotox | SW480 rereplic | MCF10A rereplic | HT1080 IDH1KD tx
O=C(CSC1=Nc2ccccc2C2CC=NN12)NCc1ccco1 (configuration not stated) | ? | ? | ? | ? | 21µM* | 7.3µM*
CC[C@H]1C(c2ccc(F)cc2)=NN(c2ccccc2)[C@@H]1CO | i | -1% | i | ? | 6.5µM* | -1%
COC(=O)[C@]12CCCCC=C1N(Cc1ccc(Cl)cc1Cl)C(=O)[C@H](CC(=O)NCc1ccc(OC)c(OC)c1)C2 | ? | ? | ? | . | . | 13µM*
COc1ccc(OCc2nc(N)nc(Nc3ccccc3)n2)cc1 | ? | 1% | i | 0% | -1% | -7%
Cc1ccc(NC(=O)Cn2ncc(Cl)c(Cl)c2=O)cc1S(=O)(=O)N1CCCCC1 | ? | ? | ? | 8.2µM* | 4.1µM* | ?
Cc1ccc(OCC(=O)Nc2ccccc2C(=O)N2CCCCC2)cc1 | i | -12% | i | 0% | -5% | -10%
COC(=O)c1cc(-c2ccc(OC)c(OC)c2)c2c(=O)[nH]c(=O)n(C)c2n1 | i | 2% | i | 29% | 6.5µM* | 0%
O=C(NNc1nc2ccc(F)cc2s1)c1cccc(F)c1 | i | ? | ? | 185% | 19% | 15µM*
CC(C)(C)n1nnnc1C(c1cccnc1)N1CCN(c2cccc(C(F)(F)F)c2)CC1 (configuration not stated) | ? | 0% | i | -1% | 6% | -8%
COC(=O)c1ccc2nc(Nc3nc4ccc(F)cc4s3)sc2c1 | i | ? | i | ? | ? | ?
CC(=O)c1cccc(CN2CCN(C(C)C)C(CCO)C2)c1 (configuration not stated) | i | -1% | i | 16% | -2% | 2%
O=Cc1ccc2ccc3cccnc3c2n1 | i | ? | i | 21µM* | ? | ?
COc1ccccc1CNS(=O)(=O)CCNCCc1ccccc1 | i | -2% | i | 5% | 21µM* | -3%
O=C(NCCc1cccc(Cl)c1)c1ccc(Cl)c([N+](=O)[O-])c1 | i | ? | i | -1% | 22% | -12%
COC(=O)c1cccc(Nc2nc(-c3ccncc3)nc3ccccc23)c1 | i | -1% | i | 26% | 8% | 6%
COC(=O)c1cc(-c2ccc(NC(C)=O)cc2)nc2ccccc12 | i | -7% | i | -9% | ? | -13%
COc1ccc(NC2=C(c3ccc(OC)cc3)C(=O)c3ccccc32)cc1 | 5.2µM* | -11% | i | -13% | -5% | 6%
COc1cc2c(cc1OC)CN(S(=O)(=O)c1ccc3c(c1)OCCO3)CC2 | 5.2µM* | 0% | ? | -4% | 1% | -5%
Cc1ccc(NC(=O)c2sc3nc(N4CCOCC4)c4c(c3c2N)CC(C)(C)OC4)cc1 | i | 12% | i | 15% | ? | 15%
Cc1cccc(C)c1Nc1c(-c2ccc(N3CCOCC3)cc2)nc2cnccn12 | i | -8% | i | ? | 23µM* | -14%
COc1ccc(CCCC(=O)N/N=C/c2ccc(C)cc2)cc1 | i | 5% | i | -50% | 0% | 9%
Cc1ccc(C(=O)N/C(=C\c2ccc(-c3cc(Cl)ccc3Cl)o2)C(=O)NCc2cccnc2)cc1 | 16µM* | -27% | ? | 6% | 4% | -28%
CC1(C)CC(=O)C2=C(C1)c1c(ccc3ncccc13)NC2c1cccs1 (configuration not stated) | 5.8µM* | 3.3µM* | 3.7µM* | ? | 9.2µM* | 4.1µM*
Cc1ccc(CNc2ncnc3cc(Cl)ccc23)cc1 | i | ? | ? | -20% | 13% | 23µM*
